Reference: ChEMBL document CHEMBL3988442, “University of Dundee, Small-Polar-MMV Screening Library” (2021)
The whole screen tested about 48,000 compounds, of which about 13,000 (27%) showed an effect of 50% or more. This is one part of the list.

test system: Wolbachia pipientis; assay: Anti-Wolbachia Cell-Based Screen; assay type: functional; set-up: scale not given: in the data most compounds retested in dose-response had high values; conditions: 5 µM

Compound | Percent Effect
CN(Cc1nccn1C)C1CCCN(CCCc2ccccc2)C1 (configuration not stated) | 7.706%
CCC(C)NC(=O)N1CCCn2cnc(CO)c2C1 (configuration not stated) | -12.35%
COc1cccc2c1OCC(C(=O)NCCc1nnc(N)s1)C2 (configuration not stated) | 12.39%
O=C(O)C(F)(F)F.O=C(O)C(F)(F)F.c1coc(CN2CCCn3c(CN4CCOCC4)nnc3C2)c1 | 102%
CC(C)(C)c1coc([C@@H]2COCCN2Cc2ccccn2)n1 | -4.744%
COCCNC(=O)[C@H]1CC[C@@H]2[C@@H](CCN2c2ncc(F)cn2)O1.O=C(O)C(F)(F)F | 0.7223%
CCSCCn1cc(-c2ncc[nH]2)nn1 | 7.304%
Cc1ccccc1C(=O)NC[C@@H]1CCN(C(=O)c2cscn2)C[C@H]1O | 3.097%
COCCNC(=O)[C@H]1C[C@@H]2CCN(CCc3ccccc3)C[C@@H]2O1.O=C(O)C(F)(F)F | -51.54%
Cc1cc(F)ccc1-n1cc(O)c(C(=O)NCC[S+](C)[O-])n1 (configuration not stated) | 102.5%
O=C(NCCCn1ccnc1)N1CCCC1c1cccs1 (configuration not stated) | 8.272%
CCN(CC)C(=O)CSc1ncc[nH]1 | 45.3%
COc1ncc(CN2C[C@@H]3C[C@@H](O)CN3C[C@@H]2Cc2ccccc2)cn1 | 106.8%
c1cc(-c2cnccn2)cc(-c2ccn(CCN3CCCC3)n2)c1 | 1.985%
Cc1cnn(CC2CCCCN2CC(=O)Nc2nncs2)c1 (configuration not stated) | -7.053%
COCCOC[C@]1(CNCc2ccc(F)cc2)C[C@@H](O)[C@@H](O)C1.Cl | 9.118%
Cc1ccnc(OCC(=O)N2CCCC2)n1 | 98.39%
Cc1cc(C(=O)N2C[C@H]3CCC[C@@]3(CO)C2)c2ccc(F)cc2n1 | -33.96%
CCCN1CCCC1c1nc(Cc2ccc(F)cc2)no1 (configuration not stated) | -11.63%
COc1ccc(OC)c(CNC(=O)N2CCC(n3cncn3)CC2)c1 | 67.1%
CC(=O)NCc1noc2c1CN(CCN1CCCC1)CC2.O=C(O)C(F)(F)F.O=C(O)C(F)(F)F | -16.49%
CCN1CCC(CNS(=O)(=O)N2CCc3ccccc3C2)C1 (configuration not stated) | 5.13%
Cc1noc(C)c1CC(=O)OCC(=O)N1CCc2sccc2C1 | 3.916%

Compound | Percent Effect
CN(C)c1ccc(NC(=O)c2cccc(N(C)C)c2)nc1 | -10.74%
Cc1noc(CCCC(=O)N2CSCC2C(=O)NCC2CC2)n1 (configuration not stated) | 8.382%
CC(=O)N(Cc1ncc(C(C)C)o1)C1CCN(Cc2ncc[nH]2)C1 (configuration not stated) | 11.04%
Cc1cc(C(N)=O)ccc1NC(=O)c1nc(N2CCCC2)ncc1Cl | -12.29%
O=C(N1CCOCC1)N1CCc2ncnc(Oc3cccnc3)c2CC1.O=C(O)C(F)(F)F | 0.6158%
O=C(C1CCOc2ccccc21)N1CCOc2cccc(F)c21 (configuration not stated) | 6.908%
Cc1ccnc(N2CCCC(c3nccn3C(C)C)C2)n1 (configuration not stated) | 2.014%
Cc1cccc(C2CCCN2C(=O)CN(C)S(C)(=O)=O)c1C (configuration not stated) | -12.58%
COc1cc(C(=O)N2CCC(O)(CN3CCOCC3)C(C)(C)C2)ccn1 (configuration not stated) | 1.548%
CC(=O)N1CCCCC1c1nc2c(c(NC3CCCC3)n1)CN(C)CC2 (configuration not stated) | 71.52%
CNc1nc(N2CCN(C3CCCCC3)C(CCO)C2)nc2c1CCC2 (configuration not stated) | 13.4%
c1cnc(-c2nc(CNCCn3cccn3)cs2)nc1 | -8.125%
CN1CCN(CCCNC(=O)c2cc(Cl)c3c(c2)OCO3)CC1 | 11.84%
Cc1nc(C(=O)NCCS(=O)(=O)N2CCCC2)cs1 | 99.98%
COc1c(C2CCCN2C(=O)c2cccc(C)n2)c(C)nn1C (configuration not stated) | 93.53%
Cc1cc(C)nc(NC2CCc3nc(C)nn3C2)n1 (configuration not stated) | 12.23%
O=C(NCC1CCOC1)c1csc(-c2cccc(Cl)c2)n1 (configuration not stated) | 7.495%
CCc1cnc(CN(C(C)=O)C2CCN(CCc3cnn(C)c3)C2)o1 (configuration not stated) | 11.37%
Cc1cc(C)nc(N2CCN(C(=O)c3ccc(C4CCCO4)s3)CC2)n1 (configuration not stated) | 6.831%
CC(C)C(=O)NCCNC(=O)C12CCC(=O)N1c1cc(Cl)ccc1S2 (configuration not stated) | -7.313%
Cc1nsc(N2CCc3sccc3C2)n1 | 15.05%
CC(C)c1nn(C)c(N(C)C)c1CNCc1cccc(CN(C)C)c1.Cl | -0.8074%
Cc1nc(-c2ccc(NCCc3ccc(O)cc3)nc2)[nH]c(=O)c1C | -6.931%

Compound | Percent Effect
Cn1c(NCC(=O)N2CCCC2)c(C#N)c(=O)n(C)c1=O | 6.318%
CCc1noc(-c2cccc(C(=O)O)c2)n1 | 137.4%
O=C(NCCNc1cnccn1)N1CCCC1 | 0.5946%
CCSc1ccc(NC(=O)NC2CCc3[nH]ncc3C2)cn1 (configuration not stated) | -2.569%
Cc1cnc(-c2cccc(-c3ccn(CCCO)n3)c2)nc1N(C)C | 89.78%
Cc1ncc(C)c(N2CCCC(CO)(Cc3cccc(Cl)c3)C2)n1 (configuration not stated) | -4.145%
Cc1cc(NC(=O)CCN2CCn3c(C)nnc3C2)no1 | -12.27%
Cc1ccc(-c2nnc(CN3CCCCC3Cn3cncn3)o2)cc1 (configuration not stated) | 107.2%
CC(C)NC(=O)C[C@H]1[C@H]2CN(C(=O)Cc3ccccn3)C[C@@H]12.O=C(O)C(F)(F)F | 0.3737%
COCC(=O)N1CCCC(COc2ccccc2C)C1 (configuration not stated) | -17.48%
CS(=O)(=O)N1CCc2sc(C(=O)NCc3ccncc3)cc21 | 102.3%
CN1C(=O)CC[C@@H]2N(C(=O)CCc3cccnc3)CCCC[C@@]21C | 73.04%
CCn1ccc(NC(=O)CN2C(=O)C(C)(C)c3ccccc32)n1 | 112.9%
CCc1cccc(NS(=O)(=O)c2cc(C)c(C(=O)O)s2)c1 | -4.966%
COCCNc1nc(-c2ccc(S(=O)(=O)N3CCCCCC3)cc2)cs1 | -3.577%
CC(C)=CCN1CC2(CCN(Cc3cccc(C#N)c3)CC2)CC1=O | 0.9714%
CNC(=O)N1CC[C@@H]2CN(Cc3ccccc3)S(=O)(=O)[C@@H]2CC1 | 102%
O=C(CC1CC1)N[C@@H]1CN(Cc2nccs2)C[C@@H]2CCCO[C@@H]21 | -7.838%
Cc1nc(N(C)C)nc(-c2cccc(-c3ccn(CCCO)n3)c2)c1C | 91.5%
OC[C@@H]1CCCN1c1nccc(-c2c[nH]nc2-c2ccncc2)n1 | 132.9%
CCOc1ccc(OCC(O)CN2CCN(S(C)(=O)=O)CC2)cc1 (configuration not stated) | 152.9%
